# Test results from PubChem BioAssay.
# Calls of active or inactive are those of the source.
# Tests used:
# [1] = system: Plasmodium falciparum Sir2 (PF13_0152, Sir2A); experiment: Plasmodium falciparum Sir2A binding compounds – biochemical, small-molecule microarray, 635 nm fluorescence, primary screen (AID 1098); conditions: fluorescence 635 nm, higher = more signal;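 also: score merges spot fluorescence intensity with its signal-to-noise ratio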
# [2] = probe aDKK1 binding to arrayed compounds – biochemical, biotinylated probe, 635/667 nm fluorescence, primary screen (AID 1099); conditions: small-molecule microarray, higher = more signal;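 also: score merges 667nm spot fluorescence with signal to noise across triplicate slides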
# [3] = probe aCHRDL2 binding to arrayed compounds – biochemical, biotinylated probe, 635/667 nm fluorescence, primary screen (AID 1100); conditions: small-molecule microarray, higher = more signal
# [4] = change in splice reporter luminescence, either direction, cell-based, HEK293, spliceosome inhibition project, primary screen (AID 1101); conditions: HEK293 splicing luciferase reporter, 24 h, higher = more signal, called active from +8 up or from −8 down;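 also: HEK293 cells carrying a splicing-competent luciferase reporter gene; test concentration not given here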
# [5] = biological target: Fibroblast growth factor 10 (Homo sapiens) (UniProt O15520); experiment: compounds binding fibroblast growth factor 10 – biochemical, small-molecule microarray, 635 nm fluorescence, primary screen (AID 1102); conditions: FGF10 binding, fluorescence 635 nm, higher = more signal
# [6] = system: glycogen synthase kinase-3 (GSK3A per assay name; protocol says GSK3B); experiment: compounds binding glycogen synthase kinase-3 – biochemical, small-molecule microarray, 635 nm fluorescence, GSK3A, primary screen (AID 1103); conditions: fluorescence 635 nm, higher = more signal; also: the record names both GSK3A and GSK3B
# [7] = biological target: Epidermal growth factor receptor (Homo sapiens) (UniProt P00533); experiment: compounds binding epidermal growth factor receptor – biochemical, small-molecule microarray, 635 nm fluorescence, primary screen (AID 1104); conditions: EGFR binding, higher = more signal;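 also: score merges 667 nm emission intensity with spot signal to noise over triplicate slides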
# [8] = biological target: Follistatin-related protein 3 (Homo sapiens) (UniProt O95633); experiment: compounds binding follistatin-related protein 3 – biochemical, small-molecule microarray, 635 nm fluorescence, primary screen (AID 1105); conditions: FSTL3 binding, higher = more signal;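 also: score merges emission near 667 nm and signal to noise per printed spot across three slides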
# [9] = biological target: Dickkopf-related protein 1 (Homo sapiens) (UniProt O94907); experiment: small molecules binding DKK1 protein – biochemical, small-molecule microarray, 635 nm fluorescence scan, primary screen (AID 1106); conditions: higher = more signal;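 also: score merges emission near 667 nm with signal to noise over three replicate slides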
# [10] = system: Inhibin beta A chain (activin A); experiment: small molecules binding activin A – biochemical, small-molecule microarray, 635 nm fluorescence scan, primary screen (AID 1107); conditions: INHBA, higher = more signal;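 also: mouse activin A protein probed at 4.33 µg/mL on printed slides; score merges bound-protein fluorescence near 667 nm with spot signal-to-noise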
# [11] = system: Human papillomavirus type 1a protein E7 (residues 44-93); experiment: small molecules binding HPV E7 44-93 – biochemical, small-molecule microarray, residues 44-93, 635 nm fluorescence, primary screen (AID 1108); conditions: fluorescence 635 nm, higher = more signal;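 also: E7 fragment applied at 1 µg/mL in TBST for 1 h at 4 C; score combines spot fluorescence with its signal to noise ratio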
# [12] = hepatitis C replication reporter changes, two-sided – Huh7 cells, luciferase reporter, HCV replication inhibitor project, primary screen (AID 1109); conditions: Huh7 HCV replicon luciferase reporter, 48 h; higher = more signal;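 also: huh7 hepatoma cells harbouring a luciferase neomycin HCV replicon reporter; luciferase luminescence as measure of HCV replicon replication; test concentration not given here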
# [13] = biological target: Left-right determination factor 2 (Homo sapiens) (UniProt O00292); experiment: small molecules binding LEFTY2 protein – biochemical, small-molecule microarray, 635 nm fluorescence scan, primary screen (AID 1110); conditions: higher = more signal
# [14] = biological target: Calmodulin-1 (Homo sapiens) (UniProt P0DP23); experiment: small molecules binding calmodulin-1 with EGTA – biochemical, small-molecule microarray, Cy5-labelled CALM1, profiling panel (AID 1111); conditions: Cy5-CALM1 binding fluorescence, higher = more signal;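 also: labelled calmodulin applied in Tris saline Tween buffer holding calcium plus EGTA and DTT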
# [15] = biological target: Calmodulin-1 (Homo sapiens) (UniProt P0DP23); experiment: small molecules binding Ca-loaded calmodulin-1 – biochemical, small-molecule microarray, Cy5-labelled CALM1, plus calcium, artefact control for SMM control-protein annotation, profiling panel (AID 1112); conditions: Cy5-CALM1 binding fluorescence, higher = more signal;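 also: score merges spot fluorescence with signal to noise from triplicate slides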
# [16] = probe aWnt5a binding to arrayed compounds – biochemical, biotinylated probe, 635/667 nm fluorescence, primary screen (AID 1113); conditions: small-molecule microarray, higher = more signal;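 also: score merges 667 nm fluorescence intensity with signal-to-noise per printed feature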
# [17] = probe aShh binding to arrayed compounds – biochemical, biotinylated probe, 635/667 nm fluorescence, primary screen (AID 1114); conditions: small-molecule microarray, higher = more signal;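 also: probe is biotin-labelled aShh protein from a stem cell growth factor screen; measures binding of labelled protein to compounds printed on the slide; score merges feature fluorescence at 667 nm with signal-to-noise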
# [18] = probe aNog binding to arrayed compounds – biochemical, biotinylated probe, 635/667 nm fluorescence, primary screen (AID 1115); conditions: small-molecule microarray, higher = more signal;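 also: probe is biotinylated aNog protein used at 0.15 µg/mL for 1 h at 4 C; z-score combines 667 nm fluorescence of each spot with its signal to noise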
# [19] = biological target: Torsin-1A-interacting protein 1 (Homo sapiens) (UniProt Q5JTV8); experiment: compound microarray binding of lysate hLAP1 – cell lysate, small-molecule microarray, COS7 lysate, 635/667 nm fluorescence, primary screen (AID 1116); conditions: 635 nm fluorescence, higher = more signal
# [20] = biological target: Alpha-bungarotoxin (Bungarus multicinctus) (UniProt P60615); experiment: compounds binding labelled alpha-BTX control protein – biochemical, small-molecule microarray, Alexa647 label, 635/667 nm fluorescence, artefact control for SMM control protein annotation, profiling panel (AID 1117); conditions: alpha-BTX-A647 binding fluorescence, higher = more signal
# Sequence of Alpha-bungarotoxin (Bungarus multicinctus) (P60615 whole entry, looked up): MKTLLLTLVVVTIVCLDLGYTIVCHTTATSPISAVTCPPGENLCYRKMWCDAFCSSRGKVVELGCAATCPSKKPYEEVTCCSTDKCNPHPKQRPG
# Sequence of Fibroblast growth factor 10 (Homo sapiens) (O15520 whole entry, looked up): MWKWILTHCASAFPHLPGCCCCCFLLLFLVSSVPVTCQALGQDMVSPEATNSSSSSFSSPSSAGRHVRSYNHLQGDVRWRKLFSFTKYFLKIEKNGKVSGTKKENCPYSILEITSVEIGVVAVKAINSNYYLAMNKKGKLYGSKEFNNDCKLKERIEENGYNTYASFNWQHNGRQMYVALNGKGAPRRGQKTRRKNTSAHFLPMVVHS
# Sequence of Dickkopf-related protein 1 (Homo sapiens) (O94907 whole entry, looked up): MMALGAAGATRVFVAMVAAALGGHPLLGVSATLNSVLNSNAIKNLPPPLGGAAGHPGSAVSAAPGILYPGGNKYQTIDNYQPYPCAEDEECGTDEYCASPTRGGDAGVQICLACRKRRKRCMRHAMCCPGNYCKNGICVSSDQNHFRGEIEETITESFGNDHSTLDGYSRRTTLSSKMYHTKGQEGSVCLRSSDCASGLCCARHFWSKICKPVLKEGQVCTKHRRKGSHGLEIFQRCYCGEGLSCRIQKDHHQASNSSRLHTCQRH
# Sequence of Left-right determination factor 2 (Homo sapiens) (O00292 whole entry, looked up): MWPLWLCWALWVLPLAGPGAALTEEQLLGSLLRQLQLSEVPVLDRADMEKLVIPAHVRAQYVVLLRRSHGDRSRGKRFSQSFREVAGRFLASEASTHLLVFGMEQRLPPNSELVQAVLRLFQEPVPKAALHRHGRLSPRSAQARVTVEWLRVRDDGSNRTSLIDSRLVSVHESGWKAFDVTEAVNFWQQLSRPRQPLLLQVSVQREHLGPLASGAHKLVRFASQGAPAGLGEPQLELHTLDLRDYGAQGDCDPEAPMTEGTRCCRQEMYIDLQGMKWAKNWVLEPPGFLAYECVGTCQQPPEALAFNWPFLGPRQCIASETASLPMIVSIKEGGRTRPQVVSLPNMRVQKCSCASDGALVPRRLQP
# Sequence of Follistatin-related protein 3 (Homo sapiens) (O95633 whole entry, looked up): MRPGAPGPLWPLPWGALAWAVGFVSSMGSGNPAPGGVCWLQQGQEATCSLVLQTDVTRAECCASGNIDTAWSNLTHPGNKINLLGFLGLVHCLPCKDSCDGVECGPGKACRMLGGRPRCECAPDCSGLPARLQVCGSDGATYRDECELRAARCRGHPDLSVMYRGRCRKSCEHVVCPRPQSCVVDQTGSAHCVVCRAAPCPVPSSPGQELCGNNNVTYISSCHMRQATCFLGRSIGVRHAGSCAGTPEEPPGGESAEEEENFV
# Sequence of Torsin-1A-interacting protein 1 (Homo sapiens) (Q5JTV8 whole entry, looked up): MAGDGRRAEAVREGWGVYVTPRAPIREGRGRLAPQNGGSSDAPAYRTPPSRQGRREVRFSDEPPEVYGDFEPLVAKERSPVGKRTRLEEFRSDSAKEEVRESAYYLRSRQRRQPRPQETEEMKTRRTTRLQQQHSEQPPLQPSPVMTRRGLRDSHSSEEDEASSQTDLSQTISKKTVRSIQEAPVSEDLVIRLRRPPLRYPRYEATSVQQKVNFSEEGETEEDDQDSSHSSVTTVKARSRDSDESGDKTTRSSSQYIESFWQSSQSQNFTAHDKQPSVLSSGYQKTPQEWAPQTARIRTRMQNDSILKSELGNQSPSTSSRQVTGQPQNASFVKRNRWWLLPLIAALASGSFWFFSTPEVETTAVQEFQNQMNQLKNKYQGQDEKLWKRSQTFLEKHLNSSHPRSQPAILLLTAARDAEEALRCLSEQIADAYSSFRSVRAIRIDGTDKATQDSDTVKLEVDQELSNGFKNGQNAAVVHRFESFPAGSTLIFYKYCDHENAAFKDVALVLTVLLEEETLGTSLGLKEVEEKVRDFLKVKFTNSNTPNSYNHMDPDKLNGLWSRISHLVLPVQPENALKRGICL
# Sequence of Epidermal growth factor receptor (Homo sapiens) (P00533 whole entry, looked up): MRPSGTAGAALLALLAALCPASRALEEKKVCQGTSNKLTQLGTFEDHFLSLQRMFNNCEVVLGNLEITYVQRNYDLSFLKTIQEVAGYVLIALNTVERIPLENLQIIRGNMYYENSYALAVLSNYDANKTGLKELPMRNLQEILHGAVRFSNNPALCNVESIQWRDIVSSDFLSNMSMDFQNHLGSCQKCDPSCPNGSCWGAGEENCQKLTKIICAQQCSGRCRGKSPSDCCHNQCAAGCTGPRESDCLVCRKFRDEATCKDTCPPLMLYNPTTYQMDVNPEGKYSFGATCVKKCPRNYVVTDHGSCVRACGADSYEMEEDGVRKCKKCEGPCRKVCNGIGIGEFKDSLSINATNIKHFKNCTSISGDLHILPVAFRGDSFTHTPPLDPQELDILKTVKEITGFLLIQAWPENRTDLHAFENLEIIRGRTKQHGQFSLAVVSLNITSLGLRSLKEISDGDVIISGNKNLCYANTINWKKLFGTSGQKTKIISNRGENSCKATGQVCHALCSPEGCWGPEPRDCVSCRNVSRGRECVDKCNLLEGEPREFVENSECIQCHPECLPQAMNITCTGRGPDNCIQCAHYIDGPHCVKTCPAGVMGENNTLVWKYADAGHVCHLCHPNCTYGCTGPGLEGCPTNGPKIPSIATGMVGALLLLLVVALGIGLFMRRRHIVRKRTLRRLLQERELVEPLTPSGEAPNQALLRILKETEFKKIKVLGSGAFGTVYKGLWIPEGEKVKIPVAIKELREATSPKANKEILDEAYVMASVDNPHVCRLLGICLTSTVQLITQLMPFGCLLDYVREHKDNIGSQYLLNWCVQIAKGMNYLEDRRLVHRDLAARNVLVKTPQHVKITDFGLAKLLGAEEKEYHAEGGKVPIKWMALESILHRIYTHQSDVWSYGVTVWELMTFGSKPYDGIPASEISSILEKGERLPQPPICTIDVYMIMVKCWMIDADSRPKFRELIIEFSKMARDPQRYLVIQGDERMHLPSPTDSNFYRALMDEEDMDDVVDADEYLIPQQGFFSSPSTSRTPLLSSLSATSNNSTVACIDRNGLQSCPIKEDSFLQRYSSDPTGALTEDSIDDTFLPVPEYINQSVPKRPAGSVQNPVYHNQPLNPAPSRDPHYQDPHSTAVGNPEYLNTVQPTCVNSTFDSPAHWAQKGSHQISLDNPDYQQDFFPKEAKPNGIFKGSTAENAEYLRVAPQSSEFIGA
SMILES,composite z-score [1],composite z-score [2],composite z-score [3],z-score [4],composite z-score [5],composite z-score [6],composite z-score [7],composite z-score [8],composite z-score [9],composite z-score [10],composite z-score [11],z-score [12],composite z-score [13],composite z-score [14],composite z-score [15],composite z-score [16],composite z-score [17],composite z-score [18],composite z-score [19],composite z-score [20]
CC(=O)OC[C@H]1O[C@H](CCON=C2[C@H]3CCn4c(=O)n(-c5ccccc5)c(=O)n4[C@H]3[C@H](O)[C@@H]3O[C@H]23)C=C[C@@H]1OC(C)=O,0.0057,-0.149,-0.442,0.838 (inactive),0.527,0.494,0.432,0.446,0.404,-0.636,0.253,-4.82,0.5,-0.151,-0.354,0.0001,0.089,0.449,0.322,0.415
COc1ccc(O[C@H]2C=C[C@@H](c3ccccc3)O[C@@H]2CON=C(C)CCN2CCc3nc(-c4ccccc4)c(-c4ccccc4)cc3C2)cc1,0.51,-0.259,-0.0652,-0.365 (inactive),-0.156,-0.796,-0.538,0.0193,0.162,0.829,-0.797,-3.38,-0.417,0.387,-0.0427,-0.169,-0.123,-0.198,0.173,0.67
CO[C@H]1COC(=O)CC=C[C@@H](C)[C@H](OC)COC(=O)CCC[C@@H]1C,0.786,-0.175,-0.791,-1.16 (inactive),0.254,0.274,0.487,0.633,1.19,1.25,-1.16,-1.3,0.797,-1.03,-1.29,-0.0751,-0.0709,-0.238,0.389,-0.069
Cc1ccc(S(=O)(=O)N[C@H]2COC(=O)CC=C[C@@H](C)COC(=O)CC=C[C@@H]2C)cc1,0.549,-0.789,-1.26,0.597 (inactive),0.813,0.448,0.823,1.4,2.04,1.36,-0.572,0.391,0.449,-0.606,-1.24,-0.12,-0.153,-0.222,0.163,-0.361
Cc1ccc(S(=O)(=O)n2c3ccccc3c3nnc(C(=O)c4ccccc4)nc32)cc1,-0.0568,-0.153,-0.22,-1.04 (inactive),0.328,0.0643,0.494,0.511,0.563,0.546,-0.463,3.59,0.563,-0.357,-0.367,0.0491,-0.332,-0.0926,0.302,-0.306
CCN1C(=O)[C@H]2[C@H]3[C@H](O)[C@H](O)CC(=NOC[C@H]4O[C@H](c5ccccc5)C=C[C@@H]4Oc4ccc(OC)cc4)[C@@H]3CC[C@H]2C1=O,0.605,0.0709,-0.187,0.387 (inactive),0.809,0.62,0.452,0.616,0.85,-0.0495,0.783,-1.65,0.621,0.406,-0.332,-0.0045,0.318,0.364,0.447,1.05
COC(=O)[C@@H]1CC[C@H](C)[C@@H](c2ccc(C)cc2)N1C(=O)c1ccc(C=NO[C@@H]2O[C@H](COC(C)=O)[C@@H](OC(C)=O)[C@H](OC(C)=O)[C@H]2OC(C)=O)cc1,0.32,-0.254,-0.393,-1.56 (inactive),0.666,0.798,0.323,0.92,0.374,-0.059,0.918,-0.465,0.368,0.0167,-0.371,-0.124,0.313,-0.0208,0.218,0.884
CO[C@H]1COC(=O)[C@@H](C)COC(=O)[C@@H](OCc2ccccc2)C=C[C@@H]1C,0.212,-0.439,-0.514,0.232 (inactive),-0.162,-0.227,-0.0072,-0.13,0.348,0.18,-0.193,-1.38,0.281,0.0243,-0.642,-0.0346,-0.276,-0.37,-0.0153,-0.807
CO[C@H]1COC(=O)[C@H](C)NC(=O)[C@@H](C)COC(=O)[C@H]2CCCN2C(=O)CC=C[C@H]1C,-0.139,-0.377,-0.823,-0.447 (inactive),0.764,0.945,0.627,0.736,1.55,-0.252,0.13,-0.328,0.663,-0.538,-1.38,-0.144,-0.24,-0.28,0.109,-0.0339
COc1ccc(O[C@H]2C=C[C@@H](c3ccccc3)O[C@@H]2COC(=O)CCC(C)=NOC[C@@H](O)[C@H]2O[C@@H]3OC(C)(C)O[C@@H]3[C@H]2O)cc1,0.933,-0.206,-0.633,0.17 (inactive),0.766,0.87,0.615,0.847,0.551,0.437,1.07,-0.0939,0.706,-0.166,-0.627,0.0001,-0.291,-0.232,0.419,0.0391
